According to publication PMC4336329 (PLoS ONE, 2015):
Among all 310,000 compounds or so, about 14,000 (4.5%) showed an effect of 50% or more. Effects have a minus sign here. The sample as a whole holds a higher share of strong results than the screen did.

The compounds below were run against human ether-à-go-go-related gene (hERG) potassium channel (human, UniProt Q12809) (assay: primary screen, population patch clamp on CHO cells stably expressing hERG; higher = less effect of the substance).
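Also: peak tail current of the secondary pulse compared with the same well before compound.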

Chain of human ether-à-go-go-related gene (hERG) potassium channel (Q12809 whole entry, looked up): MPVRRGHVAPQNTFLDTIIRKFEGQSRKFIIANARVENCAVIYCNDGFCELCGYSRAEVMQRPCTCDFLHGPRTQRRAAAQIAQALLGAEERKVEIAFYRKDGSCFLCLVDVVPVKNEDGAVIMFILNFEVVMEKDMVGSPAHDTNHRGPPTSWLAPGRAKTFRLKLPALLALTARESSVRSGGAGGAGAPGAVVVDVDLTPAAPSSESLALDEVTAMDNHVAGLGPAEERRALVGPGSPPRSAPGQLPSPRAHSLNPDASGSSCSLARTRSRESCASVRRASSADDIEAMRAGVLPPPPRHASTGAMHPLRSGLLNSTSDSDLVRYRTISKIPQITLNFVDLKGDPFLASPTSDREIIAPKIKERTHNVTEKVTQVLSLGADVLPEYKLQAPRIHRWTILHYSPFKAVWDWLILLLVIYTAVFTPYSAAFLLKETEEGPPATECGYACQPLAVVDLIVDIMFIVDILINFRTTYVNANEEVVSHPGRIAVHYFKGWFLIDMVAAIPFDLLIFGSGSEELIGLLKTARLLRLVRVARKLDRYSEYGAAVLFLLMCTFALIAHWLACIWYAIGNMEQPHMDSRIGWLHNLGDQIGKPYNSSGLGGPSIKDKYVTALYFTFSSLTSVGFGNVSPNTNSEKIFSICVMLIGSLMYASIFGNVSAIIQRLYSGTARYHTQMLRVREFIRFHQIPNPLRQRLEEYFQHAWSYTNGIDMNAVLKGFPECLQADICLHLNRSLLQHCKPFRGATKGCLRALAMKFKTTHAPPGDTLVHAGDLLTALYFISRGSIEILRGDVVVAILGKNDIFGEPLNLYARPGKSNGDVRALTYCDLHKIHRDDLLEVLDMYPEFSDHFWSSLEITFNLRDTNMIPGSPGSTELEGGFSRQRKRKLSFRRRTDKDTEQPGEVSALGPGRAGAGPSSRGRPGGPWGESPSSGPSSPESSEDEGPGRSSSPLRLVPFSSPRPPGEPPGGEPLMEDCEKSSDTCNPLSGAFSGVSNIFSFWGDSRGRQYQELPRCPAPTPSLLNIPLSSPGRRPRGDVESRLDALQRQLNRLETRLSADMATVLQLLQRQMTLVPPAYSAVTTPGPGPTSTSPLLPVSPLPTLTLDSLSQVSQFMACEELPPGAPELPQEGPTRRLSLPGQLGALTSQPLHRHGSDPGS

| SMILES | hERG current change (%, negative = inhibition) at 10uM [%] |
| --- | --- |
| O=c1c2cc(NC(=S)NCCCN3CCC(Cc4ccccc4)CC3)ccc2nc2n1CCCCC2 | -82.1 |
| Cc1sc2ncnc(NCC(O)c3ccccc3)c2c1C (stereo not shown) | 17.7 |
| COc1ccc(C(=O)Nc2ccc(CN3CCCCC3)cc2)cc1 | -40.3 |
| Cc1ccc(-c2nc(CS(=O)CC(=O)NCCCN3CCN(Cc4ccccc4)CC3)c(C)o2)cc1 (stereo not shown) | -38.2 |
| Cc1cc2c(NC(=O)CCCC(=O)O)cccc2nn1 | 13.6 |
| Cc1nn(C)c(C)c1S(=O)(=O)N(CC(=O)NCCCN1CCC(C)CC1)c1ccc(C(C)C)cc1 | -64.7 |
| COc1cc(OC)c(NC(=O)c2ccco2)cc1Cl | -14.3 |
| Cl.N=c1sccn1CC(=O)N1CCc2ccccc21 | -8.84 |
| O=C(CN1CCN(S(=O)(=O)N2CCCCC2)CC1)Nc1ccc(Br)cc1 | -78.2 |
| Cc1ccc[n+](CC(=O)c2ccc(-c3ccccc3)cc2)c1.[Br-] | -52.4 |
| CN(Cc1ccccc1)CC(O)COc1ccc(CNCc2cccnc2)cc1 (stereo not shown) | 1.13 |
| COc1ccc(NC(=S)N(CCN(C)C)C(C)c2ccncc2)cc1Cl (stereo not shown) | -59.9 |
| O=C1OCC(CO)(CO)N=C1NNc1ccc(Cl)c(Cl)c1 | 8.16 |
| CC(CNC(=O)Cn1ccc2cc(S(=O)(=O)N3CCCC3)ccc21)c1ccccc1 (stereo not shown) | -9.17 |
| O=C(CN1CCC(n2nnc3cc(F)ccc32)CC1)Nc1ccc2c(c1)CCC2 | -21.3 |
| Cc1cccc(Nc2nc(N)c([N+](=O)[O-])c(N3CCC(C)CC3)n2)c1 | -15.7 |
| O=C(Nc1ccc(Cl)cc1)Nc1cc(S(=O)(=O)N2CCOCC2)ccc1N1CCCC1 | -54.5 |
| Br.COc1ccccc1N1CCN(CCCCN2C(=O)c3ccccc3C2=O)CC1 | -53.5 |
| O=C1CC(c2ccccc2)CC(O)=C1C=NCCN1CCNCC1 (stereo not shown) | 9.28 |
| CCOc1ccccc1C(=O)NCC(=O)NCC1CCCCC1 | 12.2 |
| COc1ccc(OC)c(Nc2nc(C)nc3c2oc2ccccc23)c1 | 5.02 |
| COc1ccc(CCn2c(=N)c(C(=O)NCCN3CCOCC3)cc3c(=O)n4ccccc4nc32)cc1OC | -32.5 |
| Cn1c(O)c(N=NC(=O)Cn2c(C(F)(F)F)nc3ccccc32)c2ccccc21 | 6.02 |
| Cn1cc(/C=C(\NC(=O)c2ccccc2)C(=O)NCCCN2CCOCC2)c2ccccc21 | 3.43 |
| COc1ccc(CN2CCN(S(=O)(=O)c3ccc(NC(C)=O)cc3)CC2)cc1.O=C(O)C(=O)O | -29.4 |
